According to the supplement of paper PMC4466140:

The binders below were run against AgAbp1 (assay: SPOT peptide array binding signal intensity (averaged, normalized) (arbitrary units (background-subtracted, floor 0; scale differs between SH3 domains)); higher = stronger binding of the SH3 domain to the peptide).
Outline: (§1)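 GST-fused SH3 domains from four yeast species were expressed in E. coli BL21(DE3), purified on glutathione Sepharose and incubated at 10 μg/ml overnight at 4°C in TBS-based blocking buffer on cellulose membranes carrying synthetic 15-mer peptides, with cysteines replaced by serines. Bound protein was detected with anti-GST antibody, an HRP anti-mouse secondary and luminol, then imaged and quantified with Genespotter. Binding signal is the normalized, background-subtracted spot intensity averaged over replicates, in arbitrary units that differ between domains.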

Binder | SPOT peptide array binding signal intensity
RAPPPVPKKPSSRIA | 8420

Each binder was assayed against AgBbc1 in the same assay as above.
Outline: as §1

Binder | SPOT peptide array binding signal intensity
RAPPPVPKKPSSRIA | 1600

These binders were tested against AgBem1-D1 in the same assay as above.
Outline: as §1

Binder | SPOT peptide array binding signal intensity
RAPPPVPKKPSSRIA | 51.5

What follows are binders tested against AgBzz1-D1 in the same assay as above.
Outline: as §1

Binder | SPOT peptide array binding signal intensity
RAPPPVPKKPSSRIA | 3320

The binders below were run against AgBzz1-D2 in the same assay as above.
Outline: as §1

Binder | SPOT peptide array binding signal intensity
RAPPPVPKKPSSRIA | 373

Each binder was assayed against AgCyk3 in the same assay as above.
Outline: as §1

Binder | SPOT peptide array binding signal intensity
RAPPPVPKKPSSRIA | ≤ 0

These binders were tested against AgFus1 in the same assay as above.
Outline: as §1

Binder | SPOT peptide array binding signal intensity
RAPPPVPKKPSSRIA | ≤ 0

Each binder was assayed against AgHof1 in the same assay as above.
Outline: as §1

Binder | SPOT peptide array binding signal intensity
RAPPPVPKKPSSRIA | 415

The binders below were run against AgHse1 in the same assay as above.
Outline: as §1

Binder | SPOT peptide array binding signal intensity
RAPPPVPKKPSSRIA | 102

Each binder was assayed against AgLsb1 in the same assay as above.
Outline: as §1

Binder | SPOT peptide array binding signal intensity
RAPPPVPKKPSSRIA | 676

The binders below were run against AgLsb4 in the same assay as above.
Outline: as §1

Binder | SPOT peptide array binding signal intensity
RAPPPVPKKPSSRIA | 48

Each binder was assayed against AgMyo5 in the same assay as above.
Outline: as §1

Binder | SPOT peptide array binding signal intensity
RAPPPVPKKPSSRIA | 36.8

Each binder was assayed against AgNbp2 in the same assay as above.
Outline: as §1

Binder | SPOT peptide array binding signal intensity
RAPPPVPKKPSSRIA | 3960

What follows are binders tested against AgRvs167 in the same assay as above.
Outline: as §1

Binder | SPOT peptide array binding signal intensity
RAPPPVPKKPSSRIA | 230

These binders were tested against AgSho1 in the same assay as above.
Outline: as §1

Binder | SPOT peptide array binding signal intensity
RAPPPVPKKPSSRIA | 296

Each binder was assayed against AgSla1-D1-D2 in the same assay as above.
Outline: as §1

Binder | SPOT peptide array binding signal intensity
RAPPPVPKKPSSRIA | ≤ 0

These binders were tested against AgSla1-D3 in the same assay as above.
Outline: as §1

Binder | SPOT peptide array binding signal intensity
RAPPPVPKKPSSRIA | 380

What follows are binders tested against CaAbp1-D1 in the same assay as above.
Outline: as §1

Binder | SPOT peptide array binding signal intensity
RAPPPVPKKPSSRIA | 2320

What follows are binders tested against CaAbp1-D2 in the same assay as above.
Outline: as §1

Binder | SPOT peptide array binding signal intensity
RAPPPVPKKPSSRIA | 4330

The binders below were run against CaBbc1 in the same assay as above.
Outline: as §1

Binder | SPOT peptide array binding signal intensity
RAPPPVPKKPSSRIA | 1870

These binders were tested against CaBem1-D1 in the same assay as above.
Outline: as §1

Binder | SPOT peptide array binding signal intensity
RAPPPVPKKPSSRIA | 12.5

The binders below were run against CaBzz1-D1 in the same assay as above.
Outline: as §1

Binder | SPOT peptide array binding signal intensity
RAPPPVPKKPSSRIA | 5970

What follows are binders tested against CaBzz1-D2 in the same assay as above.
Outline: as §1

Binder | SPOT peptide array binding signal intensity
RAPPPVPKKPSSRIA | 2940

What follows are binders tested against CaCyk3 in the same assay as above.
Outline: as §1

Binder | SPOT peptide array binding signal intensity
RAPPPVPKKPSSRIA | 61.5

These binders were tested against CaFus1 in the same assay as above.
Outline: as §1

Binder | SPOT peptide array binding signal intensity
RAPPPVPKKPSSRIA | 28.5

These binders were tested against CaHof1 in the same assay as above.
Outline: as §1

Binder | SPOT peptide array binding signal intensity
RAPPPVPKKPSSRIA | ≤ 0

Each binder was assayed against CaHse1 in the same assay as above.
Outline: as §1

Binder | SPOT peptide array binding signal intensity
RAPPPVPKKPSSRIA | 1200

What follows are binders tested against CaLsb1 in the same assay as above.
Outline: as §1

Binder | SPOT peptide array binding signal intensity
RAPPPVPKKPSSRIA | 0.5

What follows are binders tested against CaLsb4 in the same assay as above.
Outline: as §1

Binder | SPOT peptide array binding signal intensity
RAPPPVPKKPSSRIA | 2220

These binders were tested against CaMyo5 in the same assay as above.
Outline: as §1

Binder | SPOT peptide array binding signal intensity
RAPPPVPKKPSSRIA | 2.5

What follows are binders tested against CaNbp2 in the same assay as above.
Outline: as §1

Binder | SPOT peptide array binding signal intensity
RAPPPVPKKPSSRIA | 1040

Each binder was assayed against CaRvs167 in the same assay as above.
Outline: as §1

Binder | SPOT peptide array binding signal intensity
RAPPPVPKKPSSRIA | 170

What follows are binders tested against CaRvs167-3 in the same assay as above.
Outline: as §1

Binder | SPOT peptide array binding signal intensity
RAPPPVPKKPSSRIA | 1

These binders were tested against CaSho1 in the same assay as above.
Outline: as §1

Binder | SPOT peptide array binding signal intensity
RAPPPVPKKPSSRIA | 94

The binders below were run against CaSla1-D1-D2 in the same assay as above.
Outline: as §1

Binder | SPOT peptide array binding signal intensity
RAPPPVPKKPSSRIA | 3890

What follows are binders tested against CaSla1-D3 in the same assay as above.
Outline: as §1

Binder | SPOT peptide array binding signal intensity
RAPPPVPKKPSSRIA | 250

Each binder was assayed against ScAbp1 in the same assay as above.
Outline: as §1

Binder | SPOT peptide array binding signal intensity
RAPPPVPKKPSSRIA | 2860
